# Bioassay records (PubChem BioAssay)
# CYP2C9 activ – activators of human CYP2C9; P11712; recombinant CYP2C9, luciferin-H conversion, luminescence; hits give high values; factor 1 = untreated enzyme, 0 = blocked; activation factor at 5 µM; 1.4% of 96,000 active;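 active means activation factor of 2 or more for CYP2C9 at a 5 µM dose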;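 further: 0 = sulfaphenazole-blocked wells and 1 = vehicle-only wells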
# Target sequence (P11712 whole entry, looked up): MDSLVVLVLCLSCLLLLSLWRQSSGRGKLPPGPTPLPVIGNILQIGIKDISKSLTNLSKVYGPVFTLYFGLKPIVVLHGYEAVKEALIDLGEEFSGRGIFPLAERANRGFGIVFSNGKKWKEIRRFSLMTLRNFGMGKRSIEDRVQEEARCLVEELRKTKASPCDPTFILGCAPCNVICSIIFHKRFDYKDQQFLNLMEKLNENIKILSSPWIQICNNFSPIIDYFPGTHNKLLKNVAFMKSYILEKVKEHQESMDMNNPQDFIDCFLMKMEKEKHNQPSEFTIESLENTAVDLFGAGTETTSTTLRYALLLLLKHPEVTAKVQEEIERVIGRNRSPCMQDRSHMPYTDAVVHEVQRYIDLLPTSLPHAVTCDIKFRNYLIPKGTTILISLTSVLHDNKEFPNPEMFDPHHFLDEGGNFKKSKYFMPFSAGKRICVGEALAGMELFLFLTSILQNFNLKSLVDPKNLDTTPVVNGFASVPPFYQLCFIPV
# MRP-1 activ – activates MRP-1; H69AR cells + doxorubicin, viability rescue, CellTiter-Glo; viability increase, % at 10 µM; 0.61% of 140,000 active; AID 799;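 active means viability gain under doxorubicin at or above a set limit, the compound median plus 3 SD, cut at about 4.7% in these data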;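 further: MRP-1 overexpressing cells given doxorubicin 25 µM after compound pretreatment; 18-22 h compound pretreatment then 72 h with doxorubicin before readout; 0% = doxorubicin-only wells and 100% = vehicle-treated cells without doxorubicin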
# CYP2C19 inhib – blocks human cytochrome P450 2C19 | 21% of 96,000 active | inhibition, % at 5 µM | P33261 | CYP2C19 Supersomes, luciferin-H EGE luminescence, 30 min;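 active means CYP2C19 inhibition above a set limit at 5 µM in the primary screen, cut at about 50% in these data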;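 further: plate controls were negative control wells for no effect and 2.5 mM tranylcypromine positive control for full effect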
# MRP reversal – MRP-mediated drug resistance reversal; differential viability (reversal), % at 10 µM; 0.04% of 85,000 active; H69AR cells + 2 uM doxorubicin, CellTiter-Glo, 72 h;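 active means viability drop by adding the cancer drug above about 55%, with treated viability meeting a 40% cutoff, limit read from the data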;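 further: viability without doxorubicin minus viability with 2 µM doxorubicin for each compound; larger differential means the compound sensitizes cells more to doxorubicin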
# CYP2C19 activ – increases human CYP2C19 enzyme activity | 96,000 tested, under 10 active | recombinant CYP2C19, luciferin-H EGE luminescence; hits give high values; 0 = fully inhibited enzyme, 1 = untreated enzyme | activation factor at 5 µM | P33261;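 active means activation factor of at least 2 at 5 µM in the primary screen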;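 further: 0 = wells with 2.5 mM tranylcypromine and 1 = vehicle-only wells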
# CYP2C9 inh – human CYP2C9 inhibition; P11712; CYP2C9 Supersomes, luciferin-H conversion, luminescence; inhibition, % at 5 µM; 20% of 96,000 active; AID 777;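 active means blocking of liver enzyme CYP2C9 beyond about 50% at 5 µM, limit read from the data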
# * hit, by the source's call; . = no result given. Only some compounds are listed: those with a hit (about 21% of all), similar ones and a draw of the others.
SMILES,CYP2C9 activ,MRP-1 activ,CYP2C19 inhib,MRP reversal,CYP2C19 activ,CYP2C9 inh
CN(c1ccc(C(=O)Nc2ccccc2C(F)(F)F)cc1)S(C)(=O)=O,1,-1,15,.,0.8,-2
CCOc1cc2c(C#N)c(N3CCCCC3)nc(N)c2c(N)n1,0.1,-2,62*,-15,0.4,90*
CCCC(=O)Nc1cccn(Cc2ccccc2Br)c1=O,0.6,-1,92*,9,0.1,43
Cc1[nH]c2ccccc2c1[C@H]1[C@@H](CC#N)C1(C)C,0.7,-3,48,0,0.5,28
Cc1cc(OCCCn2ccnc2)ccc1C(C)C,.,-1,.,.,.,.
O=C(c1ccccn1)N1N=C2/C(=C/c3ccccc3)CCCC2C1c1ccccc1 (stereo unspecified),.,-2,.,.,.,.
COc1ccc(CNC(=S)N/N=C/c2ccc(OC)c(OC)c2)cc1,0.4,-3,5,.,1,63*
COCCOC(=O)c1c(C)n(C)c2ccc(OC(=O)C3CC3)cc12,0.7,1,25,-3,0.8,30
O=C(Oc1ccc(OC(=O)C2CCC2)cc1)C1CCC1,.,-2,.,.,.,.
O=C(CSc1ccc2nnc(-c3cccnc3)n2n1)NCc1ccc2c(c1)OCO2,0.9,-3,-13,.,1.1,11
Cc1oc2cc(O)ccc2c(=O)c1Oc1ccccc1,2*,1,27,.,0.7,-100
O=C(c1cccc(F)c1)N1CCN(Cc2ccco2)CC1,0.9,-1,69*,2,0.3,10
COC(=O)C1=C(CN2CCc3ccccc32)NC(=O)NC1c1cc(C)ccc1C (stereo unspecified),1.1,-4,2,-2,1,-9
COc1ccc(/C=C(/C#N)C(=O)Nc2cccc(C)c2C)cc1C(=O)O,0.8,0,58*,.,0.4,16
COc1cc(NC(=O)CN2CCN(c3ccccc3F)CC2)c(C)cc1[N+](=O)[O-],.,-3,.,.,.,.
CCOc1cc(C)nc(N2CCCC(C(=O)NCc3ccccc3F)C2)n1 (stereo unspecified),1.2,-2,58*,-20,0.4,-20
COc1cccc2c(=O)n(CC(=O)Nc3ccc(F)cc3F)ccc12,0.8,-1,56*,1,0.4,21
O=C1NN(c2ccccc2)C(=O)/C1=C\c1cccc(OC(=O)c2cccs2)c1,0,-2,52*,-3,0.5,96*
CCSC1=C(C#N)C(c2ccc(F)cc2)CC(=O)N1 (stereo unspecified),0.9,-3,38,-4,0.6,10
Cc1cc(C)c(C#N)c(SCCS(=O)(=O)c2ccc(C(C)(C)C)cc2)n1,0.1,-2,70*,-13,0.3,89*
CCOC(=O)N1CCN(c2ncnc3c2oc2nc(C(C)C)c4c(c23)CCC4)CC1,0.4,-2,86*,-22,0.1,65*
C=CCn1cc(C(=O)NCCCOC)c(=O)c2cc(S(=O)(=O)N(CC)CC)ccc21,0.4,0,-8,-15,1.1,59*
O=C(CN1C(=O)NC2(CCOc3ccccc32)C1=O)Nc1ccc2c(c1)OCCO2 (stereo unspecified),0.5,-1,4,-4,1,50*
O=C(CSc1nnc2ccccn12)Nc1cccc(-c2nc3ccccc3s2)c1,.,4,.,.,.,.
S=c1[nH]ccn1-c1cccc(Cl)c1,.,-2,.,.,.,.
SMILES,CYP2C9 activ,MRP-1 activ,CYP2C19 inhib,MRP reversal,CYP2C19 activ,CYP2C9 inh
Cn1c(Sc2ccc(C(F)(F)F)cc2[N+](=O)[O-])nnc1-c1ccccc1,2*,-6,34,.,0.7,-100
N#C/C(=C\C1CC2C=CC1C2)c1nc2ccccc2[nH]1 (stereo unspecified),0.6,-3,12,-1,0.9,41
COC(=O)C(Cc1c[nH]c2ccccc12)NC(=O)CNC(C)=O (stereo unspecified),1,-1,13,.,0.9,-3
COc1ccc(CSCCN)cc1Cl,0.5,-4,64*,.,0.4,47
O=C(NCc1ccc(Cl)cc1)c1ccccc1Oc1ccccc1,0.5,2,32,.,0.7,54*
COC(=O)Cn1c(CN(Cc2ccccc2)Cc2ccccc2)nc2c1c(=O)[nH]c(=O)n2C,0.5,-3,35,-15,0.7,53*
COc1cccc(C2CC(=O)NC(SC)=C2C#N)c1 (stereo unspecified),0.4,-3,64*,5,0.4,62*
CCOC(=O)c1cnc2c(C#N)c(C)nn2c1-c1ccccc1,0.9,-1,95*,1,0.1,11
COc1ccc(N2C(=O)CSC2c2ccncc2)cc1 (stereo unspecified),0.4,-3,41,1,0.6,58*
O=C(CCSc1ccccc1)NCC1CCCO1 (stereo unspecified),1,-2,72*,3,0.3,1
CCOC(=O)C1=C(C)NC2=C(C(=O)CCC2)C1c1ccc(O)c(OCC)c1 (stereo unspecified),.,-2,.,.,.,.
CCOc1ccc(OCc2ccc(C(=O)O)o2)cc1,0.7,-3,70*,10,0.3,30
O=C(/C=C/c1ccccc1)c1ccccn1,0.7,-7,51*,.,0.5,27
COCCCNC(=O)c1ccc(Cn2c(=O)c3ccccc3n(Cc3ccc(C)cc3)c2=O)cc1,0.5,-1,47,-9,0.5,54*
O=C1CC(NCc2ccncc2)C(=O)N1c1ccc(Cl)cc1 (stereo unspecified),0.2,-2,88*,1,0.1,82*
Cc1cc(SCC(=O)NC(=O)NCc2ccco2)nc2ccccc12,1.4,-1,-5,-10,1.1,-38
CC1=C(C(=O)Nc2ccccc2C)C(c2ccc(C)o2)N2C(=O)CSC2=N1 (stereo unspecified),0.9,7.3*,10,3,0.9,6
CCCCNC(=O)C(c1ccc(-c2ccccc2)cc1)N(CCN1CCOCC1)C(=O)CCCCCN1C(=O)NC(c2ccc([N+](=O)[O-])cc2)C(C(=O)OCc2ccccc2)=C1C (stereo unspecified),.,-1,.,.,.,.
CC/C(O)=C1\C(=O)CC(c2ccccc2)CC1=NC(C)C (stereo unspecified),.,-4,.,.,.,.
Cc1ccc(C(C(=O)NC2CCCCC2)N2CCN(C(=O)c3ccco3)CC2)cc1 (stereo unspecified),0.7,-3,47,10,0.5,27
Cc1nc2ncnn2c(C)c1CCC(=O)O,0.9,-1,-3,3,1,11
CC(C)OC(=O)CC(=O)CSc1nc2c(cc1C#N)CCCCCC2,0.4,-4,47,5,0.5,63*
C=CCSc1nc2ccccc2n1C(=O)/C=C/c1cc(OC)c(OC)c(OC)c1,0.2,-6,55*,.,0.5,78*
Cc1ccc(S(=O)(=O)Nc2cc(C(=O)Nc3cc(C)cc(C)c3)ccc2Cl)cc1,0.2,-2,57*,.,0.4,80*
COc1ccc(CNC(=O)C(c2ccco2)N(C(=O)CNS(=O)(=O)c2ccccc2)c2ccccc2C)cc1 (stereo unspecified),.,-2,.,.,.,.
